Source: ChEMBL document CHEMBL3988442, “University of Dundee, Small-Polar-MMV Screening Library” (2021)

target: T1, Arginase-2, mitochondrial (Homo sapiens) (UniProt P78540); assay: in vitro enzyme assay to detect the production of urea directly proportional to the activity of Arginase II; type: functional; design: scale not given: in the data most compounds retested in dose-response had high values; details: 33.3 µM
T1 sequence (whole entry): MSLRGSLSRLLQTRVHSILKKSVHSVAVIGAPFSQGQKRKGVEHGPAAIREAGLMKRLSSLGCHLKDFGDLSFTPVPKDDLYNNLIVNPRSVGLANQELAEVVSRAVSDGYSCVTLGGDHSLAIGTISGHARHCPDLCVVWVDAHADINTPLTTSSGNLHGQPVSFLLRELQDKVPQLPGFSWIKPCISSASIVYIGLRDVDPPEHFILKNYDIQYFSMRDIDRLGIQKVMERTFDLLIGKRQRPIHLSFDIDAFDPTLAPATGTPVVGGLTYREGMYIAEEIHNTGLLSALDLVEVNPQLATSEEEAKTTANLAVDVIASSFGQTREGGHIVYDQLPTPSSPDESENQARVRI

SMILES | Percent Effect [%]
Cn1ccc(C(=O)NC2CCC23CCN(C(=O)c2ccncc2)CC3)c1 (stereo not given) | 0
CNC(=O)[C@H]1C[C@H]2OCC[C@H]2N(Cc2cccc3ccccc23)C1 | -3.23
COc1ccc(OCCCN2CCOC(Cn3cccn3)C2)cc1 (stereo not given) | 1.94
Cc1nc2ccccc2nc1CN1CCCC1c1c(C)nn(C)c1C (stereo not given) | -1.94
CCN(Cc1cccc(Cl)c1)Cc1nc2c(cnn2C)c(=O)[nH]1 | -1.47
O=C(CN1CCCC1Cn1cncn1)NCCOc1cccc(F)c1 (stereo not given) | -2.52
COc1ccc(CCN2CCN(C(=O)c3scnc3C)CC2)cc1 | -3.55
O=C(c1ccnnc1)N1C[C@@H](OCC2CCCC2)[C@H]2OCCC[C@H]21 | 3.33
CCc1ccc(CCC(=O)N2CCOCC2c2ncon2)cc1 (stereo not given) | 3.14
CC(C)CN(C)c1ccc(C(=O)N2CCCC2c2cnn(C)c2)cn1 (stereo not given) | 1.44
COc1ccc(CNCC(C)Oc2ccccn2)cc1Br (stereo not given) | -4.75
CCc1nc(C2CCCN2CC(=O)Nc2c(C)nn(C)c2C)no1 (stereo not given) | -0.455
Cn1c(Cn2cccn2)nnc1C1CCCN(c2ccncc2)C1 (stereo not given) | -1.43
CN(C)C(=O)N1CCC2(CCCN(Cc3cnn(C)c3)C2)C1 (stereo not given) | 0.955
O=C(C1=CCCC1)N1CCC[C@]2(C[C@@H](Oc3ncccc3F)CO2)C1 | 0.399
Cn1ccc(C(=O)NC2CCC23CCN(C(=O)N2CCCC2)CC3)c1 (stereo not given) | -6.05
Cc1cc(C)c2nc(CN3CCOC(CCO)C3)cc(O)c2c1 (stereo not given) | -2.38
CNS(=O)(=O)c1ccc(C(=O)NC2CCc3nc(C)cn3C2)o1 (stereo not given) | -3.45
O=C(CN1CCC(C(=O)c2cc(F)ccc2F)CC1)NC1CCCC1 | 5.92
Cc1ncsc1CCC(=O)NCc1cc2n(n1)CCN(C(=O)N(C)C)C2 | 3.97

target: T2, Proteasome subunit beta (Trypanosoma cruzi) (UniProt O96673); assay: Trypanosoma cruzi proteasome chymotrypsin-like activity (TcProtChymo) assay.; type: functional; design: scale not given: in the data most compounds retested in dose-response had high values; details: 9.37 µM
T2 sequence (whole entry): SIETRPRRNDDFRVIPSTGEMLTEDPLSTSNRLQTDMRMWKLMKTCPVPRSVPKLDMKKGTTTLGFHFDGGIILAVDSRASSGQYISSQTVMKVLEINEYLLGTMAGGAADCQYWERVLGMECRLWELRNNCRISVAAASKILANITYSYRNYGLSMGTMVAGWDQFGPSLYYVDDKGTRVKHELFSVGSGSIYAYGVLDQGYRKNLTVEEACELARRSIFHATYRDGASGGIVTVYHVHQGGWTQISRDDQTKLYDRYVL

SMILES | Percent Effect [%]
CC(C)NC(=O)Cn1cc(-c2ccccc2)cn1 | 13.7
Cc1nn(C)c(C)c1C1COCCN1C(=O)c1ccccc1 (stereo not given) | -1.01
O=C(N1CCCO1)[C@@]12CCO[C@@H]1CCN(C1CCCCC1)C2 | 4.96
CC(C(=O)NCc1ccc(N2CCNC(=O)C2)cc1)n1cncn1 (stereo not given) | 5.57
Cn1cc(CCNC(=O)NCc2nnc3n2CCC3)cn1 | -0.573
CO[C@H]1CN(Cc2cccc(C#N)c2)[C@@H]2COC[C@H]12 | 7.52
CC(NC(=O)c1nc(=O)[nH][nH]1)c1ccc(OCC2CC2)c(F)c1 (stereo not given) | 4.7
c1ccc(-c2noc(CN3CCC(c4ccn[nH]4)CC3)n2)cc1 | 21.9
Cc1csc(N2CCN(C(=O)CCn3cncn3)CC2)n1 | 6.31
Cc1cc(C2CCCN(C(=O)c3cnn(C)c3)C2)ccn1 (stereo not given) | 12.3
CCN(CC)CCNC(=O)c1cnc(C(C)(C)C)s1 | 8.21
CCC(=O)Nc1nnc(CCOc2cccc(OC)c2)s1 | 9.43
CCCn1[nH]cc/c1=N\C(=O)CN1CCCC1c1c(C)nn(C)c1C (stereo not given) | 3.78
O=C(c1ccnnc1)N1C[C@H](Oc2cccnc2)[C@H]2OCCC[C@H]21 | 4.65
COc1ccc(CN2CCC(O)CC2)c(OC)c1 | 4.83
CS(=O)(=O)Cc1cccc(C(=O)NCC2Cc3ccccc3O2)c1 (stereo not given) | 17.9
O=C(CCc1cccs1)N1CCCCC1Cn1cccn1 (stereo not given) | 10.4
CCOc1ccccc1OC1CCN(C(=O)c2ccc(=O)[nH]n2)CC1 | 12.9
CN(C)CCNC(=O)c1ccc(OC2CCN(S(C)(=O)=O)CC2)c(Cl)c1 | 13.8
N#Cc1ccc(C(=O)N2CCn3c(Cn4cccn4)cnc3C2)cc1 | 5.98

SMILES | Percent Effect [%]
Cn1ccc(C(=O)NC2CCC23CCN(C(=O)c2ccncc2)CC3)c1 (stereo not given) | 13.6
CNC(=O)[C@H]1C[C@H]2OCC[C@H]2N(Cc2cccc3ccccc23)C1 | 8.01
COc1ccc(OCCCN2CCOC(Cn3cccn3)C2)cc1 (stereo not given) | 2.74
Cc1nc2ccccc2nc1CN1CCCC1c1c(C)nn(C)c1C (stereo not given) | 2.23
CCN(Cc1cccc(Cl)c1)Cc1nc2c(cnn2C)c(=O)[nH]1 | 15.4
O=C(CN1CCCC1Cn1cncn1)NCCOc1cccc(F)c1 (stereo not given) | -3.47
COc1ccc(CCN2CCN(C(=O)c3scnc3C)CC2)cc1 | 16
O=C(c1ccnnc1)N1C[C@@H](OCC2CCCC2)[C@H]2OCCC[C@H]21 | 11.8
CCc1ccc(CCC(=O)N2CCOCC2c2ncon2)cc1 (stereo not given) | 3.05
CC(C)CN(C)c1ccc(C(=O)N2CCCC2c2cnn(C)c2)cn1 (stereo not given) | 8.71
COc1ccc(CNCC(C)Oc2ccccn2)cc1Br (stereo not given) | 9.8
CCc1nc(C2CCCN2CC(=O)Nc2c(C)nn(C)c2C)no1 (stereo not given) | 7.81
Cn1c(Cn2cccn2)nnc1C1CCCN(c2ccncc2)C1 (stereo not given) | 17.6
CN(C)C(=O)N1CCC2(CCCN(Cc3cnn(C)c3)C2)C1 (stereo not given) | 19
O=C(C1=CCCC1)N1CCC[C@]2(C[C@@H](Oc3ncccc3F)CO2)C1 | 23.2
Cn1ccc(C(=O)NC2CCC23CCN(C(=O)N2CCCC2)CC3)c1 (stereo not given) | 19.2
Cc1cc(C)c2nc(CN3CCOC(CCO)C3)cc(O)c2c1 (stereo not given) | 10.3
CNS(=O)(=O)c1ccc(C(=O)NC2CCc3nc(C)cn3C2)o1 (stereo not given) | 11
O=C(CN1CCC(C(=O)c2cc(F)ccc2F)CC1)NC1CCCC1 | 8.53
Cc1ncsc1CCC(=O)NCc1cc2n(n1)CCN(C(=O)N(C)C)C2 | 15.3
